Shown is part of a subset that was picked to be rich in hits.
TbPYK inhibitor = inhibitors of Trypanosoma brucei pyruvate kinase; TbPYK enzyme, Kinase-Glo Plus ATP luminescence, 45 min; Potency, µM (series often up to 76.8 µM), for the others: at the top dose activity, negative = inhibition, usual class: inhibitors; Q57TT1; 410,000 compounds, 0.12% hits; note: potency is the fitted concentration of half-maximal effect; % is set by controls: 0 for no effect and ±100 for the full control effect; nearly all actives have a fitted effect of over 50% in size
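Quantitative HTS: titrated library compounds versus trypanosomal pyruvate kinase in TEA buffer (pH 7.2) containing KCl, MgCl2, BSA and Tween-20. Reactions were initiated with ADP, 130 uM final. Kinase-Glo Plus luminescence was read after 45 min at RT.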
Giardia FBPA inh = Giardia lamblia aldolase inhibition; A8B2U2; purified Giardia FBPA; Potency, µM (doses to about 59.6 µM), for inactives: top-dose activity, negative = inhibition, actives largely listed as inhibitors; 290,000 compounds, 0.71% hits; note: potency is the fitted concentration of half-maximal effect; % is set by controls: 0 for no effect and ±100 for the full control effect; nearly all actives have a fitted effect of over 55% in size
Target sequence (A8B2U2 whole entry, looked up): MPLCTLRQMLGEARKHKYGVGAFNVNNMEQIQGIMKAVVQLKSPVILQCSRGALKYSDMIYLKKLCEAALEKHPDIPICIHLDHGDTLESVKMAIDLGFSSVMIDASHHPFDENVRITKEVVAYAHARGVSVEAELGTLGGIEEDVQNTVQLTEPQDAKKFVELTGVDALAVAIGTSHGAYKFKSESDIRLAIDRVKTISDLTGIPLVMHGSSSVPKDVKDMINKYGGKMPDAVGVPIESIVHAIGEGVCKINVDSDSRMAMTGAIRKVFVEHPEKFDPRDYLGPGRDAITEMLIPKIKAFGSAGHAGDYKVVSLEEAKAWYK
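Giardia FBPA (40 nM reagent) was preincubated 10 min at RT with compound (up to 57.5 uM final), then substrate plus GAPDH/TPI/NAD/arsenate coupling system with diaphorase/resazurin was added; resorufin fluorescence (525/598 nm) was read after 20 min.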
Shiga inhibitor = Shiga toxin inhibition; Vero cells, Shiga toxin protein synthesis inhibition reporter; inhibition, % at 38.7 µM; 290,000 compounds, 9.2% hits; in the data active = inhibition mostly above about 28%, no sharp cut-off; inactive = mostly below about 43%; note: 0% is about no effect
Cycloheximide cs = affects cycloheximide protein synthesis inhibition readout, counter-screen. cell reporter, cycloheximide protein synthesis inhibition counterscreen. max response, %. 300,000 compounds, 12% hits. AID 2314; in the data active = max response mostly above about 13%, no sharp cut-off; inactive = mostly below about 14%; note: read at 38.3 µM for the half of the compounds with a filed dose; 0% is about no effect
RE007 growth inh = less growth of the S. pombe RE007 Vpr strain. S. pombe RE007 Vpr strain, BacTiter-Glo ATP luminescence, 24 h. Potency, µM (top dose mostly 92.2 µM), for the others: at the highest dose activity change, negative = less growth, most hits filed as inhibitors. 360,000 compounds, 0.21% hits. AID 651644; active = well fitted falling curve with a large enough effect; inconclusive = small, poorly fitted or top-dose-only effect; inactive = no such curve, though single readings can be large or run the other way; note: potency is the fitted concentration of half-maximal effect; % is set by controls: 0 for no effect and ±100 for the full control effect; nearly all actives have a fitted effect of over 50% in size
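Fission yeast strain RE007, carrying one chromosomally integrated HIV-1 vpr copy, was seeded at OD 0.01 in PMG+AL medium with 23 nL pinned compound. After 24 h at 30 °C and 99% humidity, viability was read by BacTiter-Glo luminescence.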
LmPK inh = LmPK (Leishmania mexicana) enzyme inhibition. Q27686. purified LmPK, Kinase-Glo ATP luminescence, 1 h. Potency, µM (top dose mostly 57.5 µM), for inactives: top-dose activity change, negative = inhibition, usual class: inhibitors. 290,000 compounds, 0.37% hits; note: potency is the fitted concentration of half-maximal effect; % is set by controls: 0 for no effect and ±100 for the full control effect
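qHTS format; LmPK 0.1 nM; substrates PEP 0.5 mM and ADP 0.1 mM. One-hour room-temperature incubation, then coupled luciferase luminescence; 0.5 nM enzyme wells mark activation.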
Starred values were filed as active, the others as inactive; u = inconclusive; x = no result given; + = active, no number. Unless noted, calls come from the whole dose curve; as a rule, active = well fitted curve in the direction sought with a large enough effect; inconclusive = small, poorly fitted or top-dose-only effect, or another doubt; inactive = no such curve, though single readings can be large; an effect the other way counts as inactive or inconclusive.

SMILES	TbPYK inhibitor	Giardia FBPA inh	Shiga inhibitor	Cycloheximide cs	RE007 growth inh	LmPK inh
CCN(C(=O)[C@@H]1CCCN1C(=O)c1cccs1)c1nc2cc(Cl)ccc2s1	1.2%	-8.6%	8.8	18.2*	10.1%	0.1%
Cc1ccc(NS(=O)(=O)c2ccc(NC(=O)c3cccs3)cc2)c(C)c1	-16.4%	0.1%	16.6	4.7	-2.3%	-0.3%
CCOc1cc2sc(N3CCC(C(=O)Nc4ccc(CC)cc4)CC3)nc2cc1Br	-9.2%	x	x	x	x	x
Nc1nc2ccccc2n1/N=C/c1ccc(Br)cc1	-1.1%	-13.0%	92.9*	42.6*	-44.0%	0.8%
CCC1CN(C(=O)N2CCC(C(=O)NCCC3=CCCCC3)CC2)c2cc(C)ccc2O1 (configuration not stated)	-0.8%	x	x	x	x	x
Cc1cc(CNC(=O)[C@]2(C(F)(F)F)C[C@H](CCC3CCCCC3)CCCO2)nn1C	x	-0.3%	12.0	7.3	x	x
Cc1ccc2nc(SCC(=O)c3cc(C)n(C)c3C)[nH]c2c1	-10.0%	-4.8%	28.1	13.4	-15.3%	0.5%
O=C(NCCSCc1ccccc1)c1ccc(F)cc1	2.1%	4.6%	33.5	21.2	2.4%	-8.2%
O=[N+]([O-])c1ccc(/C=N/Nc2nc3ccccc3o2)cc1	1.7%	u	48.2*	31.3*	-6.5%	6.1%
Cc1cc(-c2cc(N)n(-c3ccccc3)n2)c(C)n1C1CCCC1	-6.7%	-22.1%	40.0*	35.7*	-9.2%	0.0%
Cc1ccc(NC(=O)NCc2ccccn2)cc1	1.0%	2.9%	74.7*	34.6*	12.2%	-1.0%
Cc1cnc(CNc2ccnc(-c3ccccc3C(F)(F)F)n2)cn1	x	-6.8%	x	x	x	x
Cc1ccc(NC(=O)CCCn2c(=O)oc3ccccc32)c(O)c1	-6.0%	x	16.4	12.1*	1.8%	1.1%
CCOc1ccc(/C=C/c2nc(C#N)c(NCc3ccc(OC)cc3)o2)cc1	5.7%	x	x	x	x	x
CCN1C/C(=C/c2ccc(N3CCOCC3)cc2)C(=O)/C(=C/c2ccc(N3CCOCC3)cc2)C1	-3.3%	-16.1%	35.6*	25.6*	u	-3.3%
Cc1ccc(S(=O)(=O)N/N=c2\oc3ccccc3cc2C(=O)Nc2cccc(C)c2)cc1	x	-11.1%	70.9*	61.9*	x	0.3%
COc1ccc2c(c1)c1c(c(=O)n(-c3ccc(C)cc3)c(=O)n1CC(=O)NCc1ccc(C)cc1)n2C	-7.1%	x	x	x	x	x
CCOc1ccc(N(CC(=O)Nc2ccc(OC)cc2)S(=O)(=O)c2ccc(Cl)cc2)cc1	3.0%	x	x	x	x	x
O=C1CC(c2ccccc2O)Oc2ccc(O)cc21 (configuration not stated)	x	-3.7%	x	x	x	x
Fc1ccc(N/N=C(/c2ccccc2)c2ccccn2)cc1	-10.7%	-20.9%	13.0	30.4*	0.9%	3.1%
Cc1ccc(/C(N)=N/OC(=O)c2ccco2)cc1	-8.6%	1.7%	+	21.8*	-28.2%	u
CN1CCC(=O)N([C@H](CSc2ccc(Br)cc2)Cc2ccccc2)CC1	-4.2%	-0.3%	-3.4	-2.3	-4.8%	-1.5%
O=C(Cc1ccccc1F)Nc1nc(-c2cccnc2)cs1	-14.7%	-10.5%	17.5	7.9	3.0%	-4.8%
O=C(C[n+]1ccccc1)Nc1nc2ccccc2s1	-0.5%	-23.1%	28.7	21.2*	-8.0%	2.4%
COc1ccc(C2=NNC(c3cc(Cl)cc4c3OCOC4)C2)c(O)c1 (configuration not stated)	x	12.8%	47.7	17.1*	x	0.4%
SMILES	TbPYK inhibitor	Giardia FBPA inh	Shiga inhibitor	Cycloheximide cs	RE007 growth inh	LmPK inh
Cc1cc(C)cc(-n2c(SCC(N)=O)nc3c([nH]c4ccccc43)c2=O)c1	3.8%	x	x	x	x	x
O=c1c2ccccc2[nH]c(=S)n1-c1cccnc1	7.4%	-24.7%	-7.0	7.9	-17.4%	4.6%
CCOC(=O)c1ccccc1NC(=O)CN(c1ccccc1OC)S(=O)(=O)c1ccc(C)cc1	0.9%	x	x	x	x	x
O=S1(=O)[C@H]2C[C@@H]3C=C[C@@]2(CN1Cc1cccc(C(F)(F)F)c1)O3	-0.6%	-11.6%	13.9	12.3*	5.6%	-0.8%
N#C/C(=C\c1ccccc1OCc1ccc(C(=O)O)cc1)c1ccccc1	-7.1%	7.5%	14.8	1.1	-0.5%	11.0%
CC1(C)CC(=O)c2cnc(NC(=O)c3ccco3)nc2C1	5.6%	2.1%	83.7*	19.9	5.7%	-2.7%
Cc1ccc(N2C(=O)C3ON(c4ccccc4)C(CC(C)C)C3C2=O)cc1 (configuration not stated)	-1.0%	-0.6%	20.9	9.3*	-3.6%	2.6%
CCc1ccc(C(=O)CSc2nc3ccccc3c(=O)[nH]2)cc1	1.7%	0.3%	30.1	13.8*	-2.3%	11.5%
Cc1ccccc1Nc1nc(N)c2ccccc2n1	u	-2.3%	51.5*	20.7*	u	u
N#Cc1cc2c(nc1SCc1nc3ccccc3[nH]1)CCC2	x	-4.5%	22.4	43.8*	x	-18.4%
COC(=O)c1c(C)[nH]c(O)c1C=Nc1ccc(C(C)C)cc1	-12.3%	-24.7%	38.6*	22.4*	3.8%	1.6%
c1ccc(SCCN2CCN(c3ccccc3)CC2)cc1	4.3%	-19.9%	44.9	12.8*	-8.1%	-5.0%
C/C(=N\NC(=O)c1ccc(C(=O)N/N=C(\C)c2ccco2)o1)c1ccco1	-8.5%	-7.2%	-2.8	1.7	-25.7%	-3.0%
CCOC(=O)C1CCN(Cc2cn3c(-c4ccc(OC)cc4)nnc3s2)CC1	-8.6%	x	x	x	x	x
Cc1cc(C(=O)Nc2cccc(F)c2)c2c(C)nn(-c3cccc(Cl)c3C)c2n1	0.1%	x	x	x	x	x
Cc1ccc[n+](CC(=O)c2cc3ccccc3oc2=O)c1	5.2%	-2.1%	29.5	24.6*	1.1%	-1.4%
O=c1oc2ccccc2n1CCCOc1ccccc1Cl	1.5%	x	x	x	x	x
Cc1ccsc1/C=N/NC(=O)C(=O)NCC(C)C	-22.6%	-3.2%	75.9*	41.3*	-18.9%	-1.4%
CCCc1[nH]n(-c2nc3ccccc3s2)c(=O)c1C=NCCCOC	1.8%	8.2%	36.9	22.5	-9.7%	1.9%
COc1ccc(NC(=O)c2sc3nc4c(cc3c2N)CCCCCC4)cc1	-0.8%	x	x	x	x	x
O=C(CCC1N=C2c3ccccc3N=C(SCc3ccc(F)cc3)N2C1=O)NCc1ccco1 (configuration not stated)	-1.3%	-11.8%	30.4	18.6*	1.1%	3.5%
Cc1ccc(NC(=O)NCc2ccccn2)cc1Cl	-15.8%	12.1%	39.1*	24.6*	-0.9%	-3.9%
C/C(=N\NC(=O)c1ccc(F)cc1)c1ccccn1	0.0%	u	97.5*	62.2*	u	-15.7%
Cc1ccc(S(=O)(=O)/N=C(/NC(=S)Nc2cccc(C)c2)c2ccccc2)cc1	-18.9%	-9.5%	76.9*	53.8*	-0.4%	4.6%
O=C(NCCc1ccccc1)c1nccc2ccccc12	-5.0%	x	x	x	-17.7%	x
COc1cc(C(=O)Nc2cc3c(cc2C)n(C)c(=O)c(=O)n3C)cc(OC)c1OC	-1.8%	x	x	x	x	x
